Test results as given in PubChem BioAssay (NCI).
About 79,000 compounds went through this panel and 15% of them were active in at least one assay; those are over-represented in the sample as a whole. Activity calls are given as the source filed them. Cut-off read from the data, not from the text of the source: active = growth inhibition above about 70%; inactive = the rest.

test: NCI Yeast Anticancer Drug Screen. Data for the rad14 strain (AID 159);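 note: 0% = growth of vehicle-treated control cultures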; conditions: S. cerevisiae rad14 strain growth inhibition; at 100.0 µM; active compounds read high
Outline: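 Here, inhibition of yeast growth was measured after compound exposure, using a strain with a genetic defect in DNA damage repair and vehicle-treated cultures as the reference.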

Structure (SMILES)	growth inhibition
O=CC=C(c1ccccc1)c1ccccc1	98% (active)
FC(F)(F)c1nc2nc(Cl)c(Cl)nc2n1CCCN1CCOCC1	53% (inactive)
BrCC[P+](c1ccccc1)(c1ccccc1)c1ccccc1	97% (active)
N#CSc1ccc(S(N)(=O)=O)cc1	3% (inactive)
O=[N+]([O-])c1ccc2nc3ccccc3cc2c1	91% (active)
O=C(NC(Nc1ccc(F)c(Cl)c1)(C(F)(F)F)C(F)(F)F)C(C(F)(F)F)C(F)(F)F	94% (active)
O=C(/C=C\c1ccc(Cl)cc1Cl)c1cccs1	7% (inactive)
O=C(NCCCCNCCCNC(=O)c1cc(-c2ccccc2)nc2ccccc12)c1cc(-c2ccccc2)nc2ccccc12	94% (active)
NC(=NCc1ccccc1)N/N=C\c1ccnc2ccccc12	61% (inactive)
CCCCN(CCCC)CCSc1ccc(Cl)cc1	92% (active)
COc1cc(C2C3=C(COC3=O)Oc3cc4c(cc32)OCO4)ccc1O (stereo not drawn)	-20% (inactive)
C#CCCCc1ccccc1	94% (active)
CCc1ccc(NS(=O)(=O)c2ccccc2)c([N+](=O)[O-])c1	82% (active)
COc1ccc(C2c3cc4c(cc3OC(C)(O)C2C)OCO4)c(OC)c1 (stereo not drawn)	98% (active)
COC(=O)c1ccc(CCC2=CC(=O)C(Br)=CC2=O)cc1	54% (inactive)
NNC(=O)CCc1ccc2ccc3ccccc3c2c1	40% (inactive)
Cn1c2ccccc2c(=O)c2cc(NC(=O)CCCCC(=O)Nc3ccc4c(c3)c(=O)c3ccccc3n4C)ccc21	58% (inactive)
CC(CC(C)(C)[N+](C)(C)C)[N+](C)(C)C (stereo not drawn)	1% (inactive)
CC1CCN(CCC(=O)c2ccc(Cl)cc2)CC1	45% (inactive)
CCCCCCCCCCCCCCC(C(=O)[O-])[n+]1ccccc1 (stereo not drawn)	90% (active)

Structure (SMILES)	growth inhibition
CNC1C(OC2C(OC3C(O)C(O)C(N=C(N)N)C(O)C3N=C(N)N)OC(C)C2(O)CO)OC(CO)C(O)C1O (stereo not drawn)	-9% (inactive)
O=C(O)c1ccccc1-c1ccccc1C(=O)Nc1ccc2c(c1)Cc1ccccc1-2	97% (active)
O=[N+]([O-])c1cccc2nc3ccccc3c(NCCCN3CCOCC3)c12	98% (active)
C=CC(C)(O)CCC1C(=C)C(O)CC2C(C)(C)CCCC12C (stereo not drawn)	80% (active)
CN1c2ccc(Cl)cc2C(=O)NC1c1ccc([N+](=O)[O-])s1 (stereo not drawn)	97% (active)
[O-][n+]1c2ccc(O)cc2nc2ccc(Br)cc21	81% (active)
O=C1c2ccccc2-c2nc3ccccc3nc21	46% (inactive)
CCCCN1C(=O)N(c2ccc(OCC)cc2)C2N(CCCC)C1C(C)(C)C2(C)C (stereo not drawn)	72% (active)
CO[C@H]1C[C@](C)(O)Cc2cc3c(c(O)c21)C(=O)c1c(O)cc2c(c1C3=O)O[C@@H]1O[C@@]2(C)[C@H](O)[C@@H](N(C)C)[C@@H]1O	-51% (inactive)
COc1cc2c(cc1[N+](=O)[O-])C(=O)C(Br)(Br)CCC2	96% (active)
O=C1OC(CCl)CN1/N=C/c1ccc([N+](=O)[O-])o1 (stereo not drawn)	71% (active)
CN(C)CCOc1ccc2c(c1)C/C(=C/c1ncc([N+](=O)[O-])n1C)C2=O	97% (active)
CCCCCCCCCCCCCCCCCCN(C)CC(COP(=O)([O-])OCC[N+](C)(C)C)OC (stereo not drawn)	99% (active)
CC(C)c1ccccc1NC(=O)/C(Cl)=C(\Cl)C(=O)O	93% (active)
O=[N+]([O-])C(=C(Sc1ccccc1)Sc1ccccc1)C(Cl)=C(Cl)Cl	28% (inactive)
C(=C\c1ccccc1)/COc1ccccc1C(N1CCOCC1)n1nc2ccccc2n1 (stereo not drawn)	98% (active)
O=C1C(Nc2ccccc2)=C(Oc2ccccc2)C(=O)c2ccccc21	-15% (inactive)
CCN(CC)CCN1C(=O)c2cccc3cc(OC)cc(c23)C1=O	3% (inactive)
CN(C)Cc1cc(N=Nc2ccc(Cl)cc2)cc(CN(C)C)c1O	34% (inactive)

test: NCI Yeast Anticancer Drug Screen. Data for the sgs1 mgt1 strain (AID 161);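 note: 0% = growth of cultures given vehicle only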; conditions: S. cerevisiae sgs1 mgt1 strain, at 5.0 µM (retest, dose inferred, filed as 0.5), active compounds read high
Outline: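 This yeast growth screen uses a strain with defined DNA-repair lesions; compound-treated growth is compared with vehicle-treated growth.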

Structure (SMILES)	growth inhibition
O=CC=C(c1ccccc1)c1ccccc1	-9% (inactive)
FC(F)(F)c1nc2nc(Cl)c(Cl)nc2n1CCCN1CCOCC1	19% (inactive)
BrCC[P+](c1ccccc1)(c1ccccc1)c1ccccc1	49% (inactive)
N#CSc1ccc(S(N)(=O)=O)cc1	0% (inactive)
O=[N+]([O-])c1ccc2nc3ccccc3cc2c1	-40% (inactive)
O=C(NC(Nc1ccc(F)c(Cl)c1)(C(F)(F)F)C(F)(F)F)C(C(F)(F)F)C(F)(F)F	17% (inactive)
O=C(/C=C\c1ccc(Cl)cc1Cl)c1cccs1	0% (inactive)
O=C(NCCCCNCCCNC(=O)c1cc(-c2ccccc2)nc2ccccc12)c1cc(-c2ccccc2)nc2ccccc12	-16% (inactive)
NC(=NCc1ccccc1)N/N=C\c1ccnc2ccccc12	-6% (inactive)
CCCCN(CCCC)CCSc1ccc(Cl)cc1	2% (inactive)
COc1cc(C2C3=C(COC3=O)Oc3cc4c(cc32)OCO4)ccc1O (stereo not drawn)	77% (active)
C#CCCCc1ccccc1	-9% (inactive)
CCc1ccc(NS(=O)(=O)c2ccccc2)c([N+](=O)[O-])c1	8% (inactive)
COc1ccc(C2c3cc4c(cc3OC(C)(O)C2C)OCO4)c(OC)c1 (stereo not drawn)	4% (inactive)
COC(=O)c1ccc(CCC2=CC(=O)C(Br)=CC2=O)cc1	10% (inactive)
NNC(=O)CCc1ccc2ccc3ccccc3c2c1	-6% (inactive)
Cn1c2ccccc2c(=O)c2cc(NC(=O)CCCCC(=O)Nc3ccc4c(c3)c(=O)c3ccccc3n4C)ccc21	-4% (inactive)
CC(CC(C)(C)[N+](C)(C)C)[N+](C)(C)C (stereo not drawn)	1% (inactive)
CC1CCN(CCC(=O)c2ccc(Cl)cc2)CC1	16% (inactive)
CCCCCCCCCCCCCCC(C(=O)[O-])[n+]1ccccc1 (stereo not drawn)	12% (inactive)

Structure (SMILES)	growth inhibition
CNC1C(OC2C(OC3C(O)C(O)C(N=C(N)N)C(O)C3N=C(N)N)OC(C)C2(O)CO)OC(CO)C(O)C1O (stereo not drawn)	19% (inactive)
O=C(O)c1ccccc1-c1ccccc1C(=O)Nc1ccc2c(c1)Cc1ccccc1-2	-7% (inactive)
O=[N+]([O-])c1cccc2nc3ccccc3c(NCCCN3CCOCC3)c12	92% (active)
C=CC(C)(O)CCC1C(=C)C(O)CC2C(C)(C)CCCC12C (stereo not drawn)	-23% (inactive)
CN1c2ccc(Cl)cc2C(=O)NC1c1ccc([N+](=O)[O-])s1 (stereo not drawn)	-10% (inactive)
[O-][n+]1c2ccc(O)cc2nc2ccc(Br)cc21	30% (inactive)
O=C1c2ccccc2-c2nc3ccccc3nc21	-21% (inactive)
CCCCN1C(=O)N(c2ccc(OCC)cc2)C2N(CCCC)C1C(C)(C)C2(C)C (stereo not drawn)	12% (inactive)
CO[C@H]1C[C@](C)(O)Cc2cc3c(c(O)c21)C(=O)c1c(O)cc2c(c1C3=O)O[C@@H]1O[C@@]2(C)[C@H](O)[C@@H](N(C)C)[C@@H]1O	-16% (inactive)
COc1cc2c(cc1[N+](=O)[O-])C(=O)C(Br)(Br)CCC2	49% (inactive)
O=C1OC(CCl)CN1/N=C/c1ccc([N+](=O)[O-])o1 (stereo not drawn)	35% (inactive)
CN(C)CCOc1ccc2c(c1)C/C(=C/c1ncc([N+](=O)[O-])n1C)C2=O	47% (inactive)
CCCCCCCCCCCCCCCCCCN(C)CC(COP(=O)([O-])OCC[N+](C)(C)C)OC (stereo not drawn)	78% (active)
CC(C)c1ccccc1NC(=O)/C(Cl)=C(\Cl)C(=O)O	-12% (inactive)
O=[N+]([O-])C(=C(Sc1ccccc1)Sc1ccccc1)C(Cl)=C(Cl)Cl	2% (inactive)
C(=C\c1ccccc1)/COc1ccccc1C(N1CCOCC1)n1nc2ccccc2n1 (stereo not drawn)	-1% (inactive)
O=C1C(Nc2ccccc2)=C(Oc2ccccc2)C(=O)c2ccccc21	-2% (inactive)
CCN(CC)CCN1C(=O)c2cccc3cc(OC)cc(c23)C1=O	13% (inactive)
CN(C)Cc1cc(N=Nc2ccc(Cl)cc2)cc(CN(C)C)c1O	1% (inactive)
